Tests used:
Details in all cases: concentration: 1 μM, replicates: in singlicate; n = 1
EPHA7 = system: EPHA7
EPHA8 = system: EPHA8
EPHB1 = system: EPHB1
EPHB2 = system: EPHB2
EPHB3 = system: EPHB3
EPHB4 = system: EPHB4
EPHB6 = system: EPHB6
ERBB2 = system: ERBB2
ERBB3 = system: ERBB3
ERBB4 = system: ERBB4
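Further: KINOMEscan kinase panel screen.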

`O=C(Nc1n[nH]c2nc(-c3ccccc3O)ccc12)C1CC1` [SB-711880] was tested, and the “%Inh” value (EPHA7) was 58%, the “%Inh” value (EPHA8) was 37% and the “%Inh” value (EPHB1) was 0%. For the same molecule, the “%Inh” value (EPHB2) was 0%, the “%Inh” value (EPHB3) was 0% and the “%Inh” value (EPHB4) was 0%. For the same molecule, the “%Inh” value (EPHB6) was 53%, the “%Inh” value (ERBB2) was 0% and the “%Inh” value (ERBB3) was 0%. The “%Inh” value (ERBB4) was 0%.
With `CCNc1nccc(-c2c(-c3ccc(F)cc3)ncn2C2CCN(C)CC2)n1` the “%Inh” value (EPHA7) was 0%, the “%Inh” value (EPHA8) was 0% and the “%Inh” value (EPHB1) was 0%. The “%Inh” value (EPHB2) was 0%, the “%Inh” value (EPHB3) was 0% and the “%Inh” value (EPHB4) was 0%. For the same molecule, the “%Inh” value (EPHB6) was 9%, the “%Inh” value (ERBB2) was 0% and the “%Inh” value (ERBB3) was 9%. For the same molecule, the “%Inh” value (ERBB4) was 0%.
In the case of `Cl.N#CCc1ccc(Nc2nccc(Nc3ccc(Oc4ccccc4)cc3)n2)cc1` [GW639905], the “%Inh” value (EPHA7) is reported as 0%, the “%Inh” value (EPHA8) is reported as 0% and the “%Inh” value (EPHB1) is reported as 0%. For the same molecule, the “%Inh” value (EPHB2) was 6%, the “%Inh” value (EPHB3) was 0% and the “%Inh” value (EPHB4) was 0%. For the same molecule, the “%Inh” value (EPHB6) was 46%, the “%Inh” value (ERBB2) was 23% and the “%Inh” value (ERBB3) was 96.3%. The “%Inh” value (ERBB4) was 53%.
In the case of `O=C(Nc1c(F)cccc1F)c1cc(C(=O)c2ccccc2F)c[nH]1` [GSK1326180], the “%Inh” value (EPHA7) is reported as 0%, the “%Inh” value (EPHA8) is reported as 0% and the “%Inh” value (EPHB1) is reported as 4%. For the same molecule, the “%Inh” value (EPHB2) was 0%, the “%Inh” value (EPHB3) was 6% and the “%Inh” value (EPHB4) was 0%. The “%Inh” value (EPHB6) was 0%, the “%Inh” value (ERBB2) was 35% and the “%Inh” value (ERBB3) was 20%. The “%Inh” value (ERBB4) was 0%.
In the case of `Cn1cc(-c2cnc(N)c3c(-c4ccc5c(c4)CCN5C(=O)Cc4ccccc4)csc23)cn1` [GSK2593074], the “%Inh” value (EPHA7) is reported as 6%, the “%Inh” value (EPHA8) is reported as 8% and the “%Inh” value (EPHB1) is reported as 6%. The “%Inh” value (EPHB2) was 2%, the “%Inh” value (EPHB3) was 4% and the “%Inh” value (EPHB4) was 9%. For the same molecule, the “%Inh” value (EPHB6) was 98.3%, the “%Inh” value (ERBB2) was 0% and the “%Inh” value (ERBB3) was 4%. The “%Inh” value (ERBB4) was 0%.
In the case of `Cn1cc(-c2ccc3c(c2)CCN3C(=O)Cc2cc(F)cc(F)c2F)c2c(N)ncnc21` [GSK2634140], the “%Inh” value (EPHA7) is reported as 3%, the “%Inh” value (EPHA8) is reported as 8% and the “%Inh” value (EPHB1) is reported as 14%. For the same molecule, the “%Inh” value (EPHB2) was 0%, the “%Inh” value (EPHB3) was 11% and the “%Inh” value (EPHB4) was 0%. The “%Inh” value (EPHB6) was 87%, the “%Inh” value (ERBB2) was 31% and the “%Inh” value (ERBB3) was 0%. The “%Inh” value (ERBB4) was 41%.
For `Cc1ccc(Nc2ccnc(Nc3ccc(C)c(F)c3)n2)cc1O.Cl` [GW582868], the “%Inh” value (EPHA7) was 0%, the “%Inh” value (EPHA8) was 26% and the “%Inh” value (EPHB1) was 1%. For the same molecule, the “%Inh” value (EPHB2) was 0%, the “%Inh” value (EPHB3) was 0% and the “%Inh” value (EPHB4) was 8%. For the same molecule, the “%Inh” value (EPHB6) was 0%, the “%Inh” value (ERBB2) was 19% and the “%Inh” value (ERBB3) was 13%. For the same molecule, the “%Inh” value (ERBB4) was 9%.
With `COc1ccc(NC(=O)c2ccoc2)cc1-c1ccc(C(=O)NCC2CC2)cc1` [GW810437] the “%Inh” value (EPHA7) was 0%, the “%Inh” value (EPHA8) was 1% and the “%Inh” value (EPHB1) was 4%. The “%Inh” value (EPHB2) was 0%, the “%Inh” value (EPHB3) was 0% and the “%Inh” value (EPHB4) was 0%. The “%Inh” value (EPHB6) was 24%, the “%Inh” value (ERBB2) was 15% and the “%Inh” value (ERBB3) was 12%. The “%Inh” value (ERBB4) was 7%.
`COc1cccc(CC(=O)N2CCc3cc(-c4cn(C)c5ncnc(N)c45)ccc32)c1` [GSK2608899] was tested, and the “%Inh” value (EPHA7) was 10%, the “%Inh” value (EPHA8) was 11% and the “%Inh” value (EPHB1) was 24%. For the same molecule, the “%Inh” value (EPHB2) was 14%, the “%Inh” value (EPHB3) was 7% and the “%Inh” value (EPHB4) was 0%. For the same molecule, the “%Inh” value (EPHB6) was 64%, the “%Inh” value (ERBB2) was 0% and the “%Inh” value (ERBB3) was 0%. The “%Inh” value (ERBB4) was 0%.
For `Cc1cccc(Nc2nc(NCCN)ncc2C(N)=O)c1` [GSK1292139], the “%Inh” value (EPHA7) was 52%, the “%Inh” value (EPHA8) was 58% and the “%Inh” value (EPHB1) was 1%. For the same molecule, the “%Inh” value (EPHB2) was 0%, the “%Inh” value (EPHB3) was 0% and the “%Inh” value (EPHB4) was 0%. For the same molecule, the “%Inh” value (EPHB6) was 50%, the “%Inh” value (ERBB2) was 4% and the “%Inh” value (ERBB3) was 0%. The “%Inh” value (ERBB4) was 10%.

Reference: paper PMC5540273 (PLoS ONE, 2017)
